High-throughput results as filed in PubChem BioAssay.
ABHD5 PLIN5 PPI: blocks binding of human ABHD5 to perilipin-5 | AID 602281 | 360,000 compounds, 0.78% hits | Q00G26+Q8WTS1 | inhibition, % at 4 µM | Split G. princeps luciferase complementation, luminescence, 4 h;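 active means inhibition above the mean inhibition across every tested compound plus 3 SD, cut at about 22% in these data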
NOD2-RIPK2 inh: NOD2-RIPK2 protein interaction inhibition; CHO BLA complementation NOD2-RIPK2, CCF4 ratio; inhibition, % at 4.98 µM; 360,000 compounds, 0.38% hits; AID 624267; in the data active means inhibition above about 21%
Exocytosis inh: blocks lytic granule exocytosis; TALL-104 LAMP-1 surface exposure, flow cytometry; cells stimulated with thapsigargin and PMA; inhibition, % at 10 µM; AID 651702; 360,000 compounds, 0.66% hits;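 active means inhibition above about 55%, limit read from the data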
TLR9-MyD88 inh: blocks human TLR9 binding to MyD88. Q9NR96+Q99836. 340,000 compounds, 0.21% hits. CHO BLA complementation TLR9-MyD88, CCF4 FRET ratio. inhibition, % at 4.98 µM;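 active means inhibition above the mean over all tested compounds plus 3 SD, cut at about 21% in these data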
B2AR ag: human beta-2 adrenergic receptor agonism by FAP. AID 504454. response, % (concentration not given with the values). 340,000 compounds, 0.43% hits. P07550. Am2.2-beta2AR cells, FAP receptor internalization, flow cytometry;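 active means response above a set limit, near 3 SD of response in nonfluorescent compounds, cut at about 42% in these data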
TLR4 MyD88 comp: blocks binding of human TLR4 to MyD88 | O00206+Q99836 | HeLa CL3-4 TLR4/MyD88 BLA complementation, FRET ratio | inhibition, % at 8.4 µM | 200,000 compounds, 0.18% hits | AID 861; in the data active means inhibition above about 25%
Beta2AR ag CP1: activates human beta-2 adrenergic receptor; 1,100 compounds, 25% hits; percent response (surface receptor), % at 10 µM; shares compounds with B2AR ag; Am2.2-beta2AR cells, FAP surface receptor, flow cytometry; stronger effect = lower value;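 active means surface receptor percent response at or below 58%, roughly 3 SD from nonfluorescent compounds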
FAP fluor counter: fluorescence artifact in beta-2AR agonist FAP counterscreen | shares compounds with B2AR ag | Am2.2 cells, FAP fluorogen flow cytometry; stronger effect = lower value | calls only at 10 µM | 1,100 tested, under 10 active | AID 588765;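 active means percent response below a set limit in fluorescence channel 1 and below 50% in channel 8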
ABHD5-PLIN5 conf: confirmation of human ABHD5-PLIN5 interaction inhibitors. biochemical ABHD5-PLIN5 interaction, luminescence. inhibition, % at 4 µM. shares compounds with ABHD5 PLIN5 PPI. 2,200 compounds, 67% hits; in the data active means inhibition above about 23%
HNF4 split-luc: active in HNF4 split-luciferase counter-screen for ABHD5-PLIN5 inhibitors; shares compounds with ABHD5 PLIN5 PPI; HNF4 dimerization, luminescence, biochemical; inhibition, % at 4 µM; 2,200 compounds, 77% hits;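 active means mean inhibition across replicate wells exceeding the computed hit threshold, cut at about 13% in these data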;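 further: light from luciferase halves that rejoin when HNF4 fusion proteins dimerize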
Target sequence (P41235 whole entry, looked up, the tested form may be a part): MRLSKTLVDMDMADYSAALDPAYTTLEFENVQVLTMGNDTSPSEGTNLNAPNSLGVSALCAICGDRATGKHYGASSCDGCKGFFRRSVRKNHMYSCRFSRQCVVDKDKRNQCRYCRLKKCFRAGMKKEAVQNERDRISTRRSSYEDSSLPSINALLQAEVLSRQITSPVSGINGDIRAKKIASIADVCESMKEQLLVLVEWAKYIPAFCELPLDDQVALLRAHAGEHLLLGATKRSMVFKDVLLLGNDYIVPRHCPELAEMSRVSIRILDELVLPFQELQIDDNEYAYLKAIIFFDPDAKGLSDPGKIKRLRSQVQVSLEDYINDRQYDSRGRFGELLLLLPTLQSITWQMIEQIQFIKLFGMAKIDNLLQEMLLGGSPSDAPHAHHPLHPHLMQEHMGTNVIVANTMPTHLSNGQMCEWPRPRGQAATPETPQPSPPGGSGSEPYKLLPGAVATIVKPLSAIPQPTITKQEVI
NOD2-RIPK2 conf: NOD2-RIPK2 interaction inhibition confirmed. shares compounds with NOD2-RIPK2 inh. inhibition, % at 4.98 µM. AID 624370. 1,200 compounds, 70% hits. CHO cells, NOD2-RIPK2 BLA complementation, CCF4 FRET;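 active means mean inhibition across replicates above a set limit taken from the earlier primary screen, cut at about 21% in these data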
NOD2 BLA counter: NOD2-RIPK2 counterscreen BLA reporter activity | shares compounds with NOD2-RIPK2 inh | CHO BLA reporter, CCF4 FRET ratio | inhibition, % at 4.98 µM | 1,200 compounds, 57% hits | AID 624371;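 active means mean inhibition above the low-control mean inhibition plus three low-control SD, cut at about 11% in these data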
A number is an active result. Only some compounds are listed: those with a hit (about 2% of all), similar ones and a draw of the others.

`OCCOCCn1c(C(CO)Nc2nc(-c3ccc(Cl)cc3)cs2)nc2ccccc21` (configuration not stated) gave ABHD5 PLIN5 PPI inactive, NOD2-RIPK2 inh inactive, Exocytosis inh inactive, TLR9-MyD88 inh inactive and B2AR ag inactive.
Screening Cc1ccc(C)c(CN2CCC(CNC(=O)Nc3ccc(Br)cc3F)CC2)c1 returned ABHD5 PLIN5 PPI inactive, NOD2-RIPK2 inh inactive, Exocytosis inh inactive, TLR9-MyD88 inh inactive and B2AR ag inactive.
Screening O=[N+]([O-])c1ccc(Sc2nc3ccccc3o2)c([N+](=O)[O-])c1 returned ABHD5 PLIN5 PPI inactive, NOD2-RIPK2 inh 30.3, Exocytosis inh inactive, TLR9-MyD88 inh inactive, B2AR ag 73.8, TLR4 MyD88 comp inactive, Beta2AR ag CP1 inactive, FAP fluor counter inactive, NOD2-RIPK2 conf 59.5 and NOD2 BLA counter inactive.
Screening CCN(C(=O)CN1C(=O)S/C(=C\c2cccc(Cl)c2)C1=O)C1CCS(=O)(=O)C1 (configuration not stated) returned ABHD5 PLIN5 PPI inactive, NOD2-RIPK2 inh inactive, Exocytosis inh inactive, TLR9-MyD88 inh inactive and B2AR ag inactive.
For CC1(C(=O)O)CCCN1C(=O)c1ccco1 (configuration not stated) the results were ABHD5 PLIN5 PPI inactive, NOD2-RIPK2 inh inactive and Exocytosis inh inactive.
For CCOc1ccc(/C=C/c2[nH]c(=O)[nH]c(=O)c2[N+](=O)[O-])cc1 the results were ABHD5 PLIN5 PPI inactive, NOD2-RIPK2 inh inactive, Exocytosis inh inactive, TLR9-MyD88 inh inactive and B2AR ag inactive.
Screening Fc1ccccc1-c1nc(NC2CCCC2)c2ccccc2n1 returned ABHD5 PLIN5 PPI inactive, NOD2-RIPK2 inh inactive, Exocytosis inh inactive, TLR9-MyD88 inh inactive and B2AR ag inactive.
CN(C)Cc1csc(NC(=O)Nc2ccccc2Oc2ccccc2)n1 was read as ABHD5 PLIN5 PPI inactive, NOD2-RIPK2 inh inactive and Exocytosis inh inactive.
`COc1ccc(N2C(=O)CC(Sc3nc(C)cc(C)c3C#N)C2=O)cc1` (configuration not stated) gave ABHD5 PLIN5 PPI inactive, NOD2-RIPK2 inh inactive, Exocytosis inh inactive, TLR9-MyD88 inh inactive, B2AR ag inactive and TLR4 MyD88 comp inactive.
CCCC(=O)N(C1CC(C)C(C#N)(C#N)C1(C#N)C#N)N(C)C (configuration not stated) was read as ABHD5 PLIN5 PPI 35.7, NOD2-RIPK2 inh 57.3, Exocytosis inh inactive, TLR9-MyD88 inh inactive, B2AR ag 42.5, Beta2AR ag CP1 33.6, FAP fluor counter inactive, ABHD5-PLIN5 conf 58.9, HNF4 split-luc 101.0, NOD2-RIPK2 conf 91.6 and NOD2 BLA counter 13.6.
`Cn1nnnc1Sc1ncnc2scc(-c3cc4ccccc4o3)c12` gave ABHD5 PLIN5 PPI 29.1, NOD2-RIPK2 inh inactive, Exocytosis inh inactive, TLR9-MyD88 inh inactive, B2AR ag 53.3, Beta2AR ag CP1 57.0, FAP fluor counter inactive, ABHD5-PLIN5 conf 70.9 and HNF4 split-luc 77.3.
CS(=O)(=O)c1ccc(C(=O)OCc2nnc(-c3ccccc3)o2)cc1[N+](=O)[O-] was read as ABHD5 PLIN5 PPI inactive, NOD2-RIPK2 inh 21.3, Exocytosis inh inactive, TLR9-MyD88 inh inactive, B2AR ag 85.4, TLR4 MyD88 comp inactive, Beta2AR ag CP1 inactive, FAP fluor counter inactive, NOD2-RIPK2 conf 54.5 and NOD2 BLA counter inactive.
For O=C(Nc1ccc(F)cc1)N[C@H]1CC[C@H](CCNS(=O)(=O)c2cccc(Cl)c2)O[C@@H]1CO the results were ABHD5 PLIN5 PPI inactive, NOD2-RIPK2 inh inactive and Exocytosis inh inactive.
For CC(C)N1C(=O)S/C(=C/c2ccc3c(c2)n(C)c(=O)n3C)C1=O the results were ABHD5 PLIN5 PPI inactive, NOD2-RIPK2 inh inactive, Exocytosis inh inactive, TLR9-MyD88 inh inactive, B2AR ag inactive and TLR4 MyD88 comp inactive.
Screening Cc1ccc(S(=O)(=O)Nc2cccc3cccnc23)cc1 returned ABHD5 PLIN5 PPI inactive, NOD2-RIPK2 inh 38.3, Exocytosis inh inactive, TLR9-MyD88 inh 35.8, B2AR ag 44.9, TLR4 MyD88 comp inactive, Beta2AR ag CP1 inactive, FAP fluor counter inactive, NOD2-RIPK2 conf 59.0 and NOD2 BLA counter 25.0.
Screening COc1cc2c(cc1OC)CN(Cc1ccccc1)CC2 returned ABHD5 PLIN5 PPI inactive, NOD2-RIPK2 inh inactive, Exocytosis inh inactive, TLR9-MyD88 inh inactive and B2AR ag inactive.
Screening CCOC(=O)c1ccc(NC(=O)Nc2ccon2)cc1 returned ABHD5 PLIN5 PPI inactive, NOD2-RIPK2 inh 22.3, Exocytosis inh inactive, TLR9-MyD88 inh inactive, B2AR ag 44.0, Beta2AR ag CP1 inactive, FAP fluor counter inactive, NOD2-RIPK2 conf 21.2 and NOD2 BLA counter inactive.
Screening CCOc1ccc(CNC(=O)C2CCN(c3nnc(C)c4c(C)n(-c5ccc(C)cc5)nc34)CC2)cc1 returned ABHD5 PLIN5 PPI inactive, NOD2-RIPK2 inh 35.9, Exocytosis inh inactive, TLR9-MyD88 inh inactive, B2AR ag 54.9, Beta2AR ag CP1 inactive, FAP fluor counter inactive, NOD2-RIPK2 conf 47.6 and NOD2 BLA counter 18.9.
CCN(CC)c1ccc(-c2nn3c(-c4ccccc4OC)nnc3s2)cc1 was read as ABHD5 PLIN5 PPI inactive, NOD2-RIPK2 inh 22.5, Exocytosis inh 80.4, TLR9-MyD88 inh inactive, B2AR ag 42.1, TLR4 MyD88 comp inactive, Beta2AR ag CP1 inactive, FAP fluor counter inactive, NOD2-RIPK2 conf inactive and NOD2 BLA counter inactive.
`O=S(=O)(O)c1cccc2cccc(Nc3ccccc3)c12` gave ABHD5 PLIN5 PPI inactive, NOD2-RIPK2 inh inactive, Exocytosis inh inactive, TLR9-MyD88 inh inactive and B2AR ag inactive.
`CCOc1cc(/C=C2\CN(C)C/C(=C\c3ccc(O)c(OCC)c3)C2=O)ccc1O` gave ABHD5 PLIN5 PPI 77.5, NOD2-RIPK2 inh inactive, Exocytosis inh inactive, TLR9-MyD88 inh inactive, B2AR ag 46.0, Beta2AR ag CP1 inactive, FAP fluor counter inactive, ABHD5-PLIN5 conf 96.9 and HNF4 split-luc 88.2.
Cc1ccc2nc(N(CCCN(C)C)C(=O)c3ccc(Br)s3)sc2c1 was read as ABHD5 PLIN5 PPI 30.0, NOD2-RIPK2 inh inactive, Exocytosis inh inactive, TLR9-MyD88 inh inactive, B2AR ag 54.1, TLR4 MyD88 comp inactive, Beta2AR ag CP1 inactive, FAP fluor counter inactive, ABHD5-PLIN5 conf inactive and HNF4 split-luc inactive.
